# Source: PubChem BioAssay (NCATS)
# Results filed as inconclusive are left out. Where a call stands in place of a potency, no number is given. Unmarked numbers belong to inactive results. Activity calls are given as the source filed them. The call rests on the fitted dose curve; in most records, active means well fitted curve in the direction sought with a large enough effect; inconclusive means small, poorly fitted or top-dose-only effect, or another doubt; inactive means no such curve, though single readings can be large; an effect the other way counts as inactive or inconclusive.
# Columns and labels:
# MCC-13 = experiment: qHTS assay to identify novel small-molecules to repurpose for Merkel cell carcinoma treatment (AID 1296009); settings: MCC and control cell lines, CellTiter-Glo viability, 72 h; series mostly up to 46 µM; further: nearly all actives have a fitted effect of over 60% in size
# Outline: (§1)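 CellTiter-Glo luminescence after 72 hr compound exposure at 37 degree celsius gave cell viability. Libraries NPC and MIPE were run as 8- and 11-point dose responses; RLUs normalized to DMSO (negative) and no-cell (cytotoxicity) controls.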
# MCC-26 = experiment: as above; settings: MCC and control cell lines, CellTiter-Glo viability, 72 h; series mostly up to 46 µM
# Outline: as §1
# MKL-2 = experiment: as above; settings: MCC and control cell lines, CellTiter-Glo viability, 72 h; series mostly up to 46 µM
# Outline: as §1
# UISO = experiment: as above; settings: MCC and control cell lines, CellTiter-Glo viability, 72 h; series mostly up to 46 µM
# Outline: as §1
# WaGa = experiment: as above; settings: MCC and control cell lines, CellTiter-Glo viability, 72 h; series mostly up to 46 µM
# Outline: as §1
# C33A = experiment: Primary qHTS to identify gynecologic anti-cancer compounds using libraries of approved drugs and bioactive compounds (AID 1345084); settings: Gynecologic cancer cell panel viability, ATPlite luminescence, 48 h; series mostly up to 57.5 µM; further: nearly all actives have a fitted effect of over 55% in size
# Outline: (§2)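 Cytotoxicity screen measuring ATP content by luciferase luminescence. Each compound is applied at five concentrations for 48 h at 37 C with 5% CO2.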
# CAOV3 = experiment: as above; settings: Gynecologic cancer cell panel viability, ATPlite luminescence, 48 h; series mostly up to 57.5 µM
# Outline: as §2
# CASKI = experiment: as above; settings: Gynecologic cancer cell panel viability, ATPlite luminescence, 48 h; series mostly up to 57.5 µM
# Outline: as §2
# MKL-1 = experiment: qHTS assay to identify novel small-molecules to repurpose for Merkel cell carcinoma treatment (AID 1296009); settings: MCC and control cell lines, CellTiter-Glo viability, 72 h; series mostly up to 46 µM; further: nearly all actives have a fitted effect of over 60% in size
# Outline: as §1
# NIH3T3 = experiment: as above; settings: MCC and control cell lines, CellTiter-Glo viability, 72 h; at 44.8 µM (top of the series)
# Outline: as §1
# Potency means the concentration at half of the fitted maximal effect.
SMILES,Potency (MCC-13),Potency (MCC-26),Potency (MKL-2),Potency (UISO),Potency (WaGa),Potency (C33A),Potency (CAOV3),Potency (CASKI),Potency (MKL-1),outcome (NIH3T3)
C[C@H]1[C@H]2CC[C@H]3[C@@H]4CC=C5C[C@@H](N(C)C)CC[C@]5(C)[C@H]4CC[C@]23CN1C,inactive,inactive,inactive,inactive,inactive,inactive,inactive,inactive,–,–
CCCCCCCCCCCCSCCOCCO,inactive,inactive,inactive,inactive,inactive,inactive,inactive,inactive,–,–
CCCCCCCCCCCCCCC[C@H](O)[C@@H](N)CO,inactive,–,inactive,inactive,inactive,inactive,inactive,inactive,inactive,–
CNCCc1ccccn1,inactive,–,inactive,inactive,inactive,inactive,inactive,inactive,inactive,–
CCCN(CCc1cccs1)[C@H]1CCc2c(O)cccc2C1,inactive,–,inactive,inactive,–,inactive,inactive,inactive,inactive,inactive
COc1ccc(S(=O)(=O)N2c3ccc(Cl)cc3[C@@](O)(c3ccccc3Cl)[C@H]2C(=O)N2CCC[C@@H]2C(N)=O)cc1OC,inactive,–,inactive,inactive,inactive,inactive,inactive,inactive,inactive,–
C/C=C/C=N/NC(=O)c1ccncc1,inactive,inactive,–,–,–,inactive,–,inactive,–,–
CCOC(=O)C(C#N)=C(c1ccccc1)c1ccccc1,inactive,–,inactive,inactive,inactive,inactive,inactive,inactive,inactive,–
O=C1OC(CN2CCOCC2)CN1/N=C/c1ccc([N+](=O)[O-])o1 (stereo not given),inactive,inactive,–,inactive,inactive,inactive,inactive,inactive,–,–
CN(C)CCC[C@@]1(c2ccc(F)cc2)OCc2cc(C#N)ccc21,inactive,–,inactive,inactive,inactive,inactive,inactive,inactive,inactive,–
COc1cc(NS(=O)(=O)c2ccc(N)cc2)ncn1,inactive,–,inactive,inactive,inactive,inactive,inactive,inactive,inactive,–
CCCc1ncc(C[n+]2ccccc2C)c(N)n1,inactive,–,inactive,inactive,inactive,inactive,inactive,inactive,inactive,–
NC(=O)c1ccccc1O,inactive,–,inactive,inactive,inactive,inactive,–,inactive,inactive,–
O=C(O)c1ccc(S(=O)(=O)N(Cl)Cl)cc1,inactive,–,inactive,inactive,inactive,inactive,–,inactive,inactive,–
Nc1ccc(S(=O)(=O)NCc2ccccc2)cc1,inactive,–,inactive,inactive,inactive,inactive,inactive,inactive,inactive,–
O=C(CN1CCN(Cc2ccc3c(c2)OCO3)CC1)N1c2ccccc2Sc2ccccc21,inactive,–,inactive,inactive,inactive,inactive,inactive,inactive,inactive,inactive
N#CCC(=O)NN,inactive,–,inactive,inactive,inactive,inactive,inactive,inactive,inactive,–
CC[C@]12CCCN3CCc4c(n(c5ccccc45)C(=O)C1)[C@@H]32,–,–,–,–,–,inactive,–,–,–,–
Cc1ccc2c(Br)cc(Br)c(O)c2n1,16.8 µM (active),–,5.96 µM (active),–,9.44 µM (active),20 µM (active),–,–,–,–
CC(=O)Nc1ccc(OCC(O)CNC(C)C)cc1 (stereo not given),inactive,–,inactive,–,inactive,inactive,inactive,inactive,inactive,–
C[C@@]12C(=O)OC(=O)[C@]1(C)C1CCC2O1,3.76 µM (active),–,–,2.66 µM (active),–,–,0.631 µM (active),6.31 µM (active),3.76 µM (active),–
Oc1ccc(Cl)cc1Cc1cc(Cl)ccc1O,–,inactive,11.9 µM (active),–,–,–,–,inactive,23.7 µM (active),–
CN(C)CCOC(=O)C(c1ccccc1)C1(O)CCCC1 (stereo not given),inactive,–,inactive,inactive,–,inactive,inactive,inactive,–,–
C#C[C@]1(OC(C)=O)CC[C@H]2[C@@H]3CCC4=C/C(=N/O)CC[C@@H]4[C@H]3CC[C@@]21CC,inactive,–,–,29.9 µM (active),–,inactive,–,inactive,–,–
O=C(c1ccc(F)cc1)C1CCN(CCn2c(=S)[nH]c3ccccc3c2=O)CC1,inactive,–,inactive,–,–,inactive,inactive,inactive,inactive,–
C[N+]1(C)CCC(=C(c2ccccc2)c2ccccc2)CC1,inactive,–,inactive,–,–,inactive,inactive,inactive,inactive,–
CC(=O)Nc1ccc(S(=O)(=O)Nc2ccc([N+](=O)[O-])cc2)cc1,inactive,–,inactive,inactive,–,inactive,inactive,inactive,inactive,–

SMILES,Potency (MCC-13),Potency (MCC-26),Potency (MKL-2),Potency (UISO),Potency (WaGa),Potency (C33A),Potency (CAOV3),Potency (CASKI),Potency (MKL-1),outcome (NIH3T3)
Nc1ccc(C(=O)NCC(=O)O)cc1,–,inactive,inactive,inactive,inactive,inactive,inactive,inactive,inactive,–
O=C1C(CCS(=O)c2ccccc2)C(=O)N(c2ccccc2)N1c1ccccc1 (stereo not given),inactive,–,–,inactive,inactive,inactive,inactive,inactive,–,–
CCOC(=O)c1c(N)sc2c1CCN(Cc1ccccc1)C2,inactive,–,3.76 µM (active),–,21.1 µM (active),–,–,–,–,–
CCc1oc2ccccc2c1C(=O)c1cc(I)c(O)c(I)c1,inactive,–,inactive,–,inactive,inactive,inactive,inactive,inactive,–
CCCCCCCCCCCCCC[N+](C)(C)Cc1ccccc1,–,21.1 µM (active),1.06 µM (active),6.68 µM (active),7.5 µM (active),25.1 µM (active),–,14.1 µM (active),6.68 µM (active),–
CCc1ccc(C(=O)C(C)CN2CCCCC2)cc1 (stereo not given),inactive,–,11.9 µM (active),inactive,–,inactive,inactive,inactive,–,–
O=C(Oc1cccc2cccnc12)c1ccccc1,–,–,–,–,–,–,–,inactive,inactive,–
O=C(CCCN1CC=C(n2c(=O)[nH]c3ccccc32)CC1)c1ccc(F)cc1,–,inactive,inactive,26.6 µM (active),–,inactive,–,inactive,inactive,–
CCN(CC)CCNc1ccc(CO)c2sc3ccccc3c(=O)c12,26.6 µM (active),–,3.35 µM (active),5.96 µM (active),–,–,22.4 µM (active),–,10.6 µM (active),–
O=S(c1cc(Cl)cc(Cl)c1O)c1cc(Cl)cc(Cl)c1O,inactive,–,inactive,inactive,–,inactive,inactive,inactive,inactive,–
CN1CCc2cccc3c2[C@H]1Cc1ccc(O)c(O)c1-3,–,inactive,0.841 µM (active),–,11.9 µM (active),–,–,inactive,1.33 µM (active),–
Nc1nc(Cl)nc2c1ncn2[C@@H]1O[C@H](CO)[C@@H](O)[C@@H]1F,–,3.76 µM (active),–,–,0.0944 µM (active),–,1.12 µM (active),–,0.119 µM (active),–
CCN(CC)CCOc1ccc2c(c1)C(=O)c1cc(OCCN(CC)CC)ccc1-2,–,inactive,2.37 µM (active),–,15 µM (active),17.8 µM (active),–,–,13.3 µM (active),–
O=C(N/N=C/c1ccc([N+](=O)[O-])o1)c1ccc(O)cc1,–,–,10.6 µM (active),13.3 µM (active),10.6 µM (active),–,–,–,9.44 µM (active),–
CCOc1ccccc1C(N)=O,inactive,–,–,–,–,inactive,inactive,inactive,–,inactive
CN1CCC[C@@H]1CCO[C@](C)(c1ccccc1)c1ccc(Cl)cc1,–,inactive,9.44 µM (active),21.1 µM (active),–,–,–,–,23.7 µM (active),–
N/C(=N\N=C\c1ccc(Cl)cc1)N/N=C/c1ccc(Cl)cc1,inactive,–,–,inactive,inactive,inactive,–,inactive,inactive,–
O=c1[nH]c(=O)n([C@H]2C[C@H](O)[C@@H](CO)O2)cc1F,–,–,–,–,0.0335 µM (active),–,1.58 µM (active),–,–,–
C/C=C/c1ccc(O)c(OC)c1,inactive,–,–,inactive,inactive,inactive,–,inactive,inactive,–
CCCCNc1ccc(C(=O)OCCOCCOCCOCCOCCOCCOCCOCCOCCOC)cc1,inactive,–,inactive,–,–,inactive,–,inactive,inactive,–
O[C@@H](c1cc(C(F)(F)F)nc2c(C(F)(F)F)cccc12)[C@H]1CCCCN1,–,–,2.99 µM (active),23.7 µM (active),–,28.2 µM (active),20 µM (active),–,21.1 µM (active),–
O=C(Nc1ncc([N+](=O)[O-])s1)c1cccs1,–,inactive,–,–,26.6 µM (active),inactive,inactive,–,–,–
CCCCCCCCNC(C)C(O)c1ccc(SC(C)C)cc1 (stereo not given),–,–,18.8 µM (active),–,–,–,–,–,–,–
CCCCCN=C(N)N/N=C/c1c[nH]c2ccc(OC)cc12,–,23.7 µM (active),inactive,11.9 µM (active),inactive,–,–,–,inactive,–
Cc1cc(NS(=O)(=O)c2ccc(N)cc2)nc(C)n1,inactive,–,inactive,–,inactive,inactive,inactive,inactive,inactive,–
Oc1c(Cl)cc(Cl)c(Cl)c1Cc1c(O)c(Cl)cc(Cl)c1Cl,–,inactive,–,11.9 µM (active),23.7 µM (active),–,inactive,inactive,–,–
